# PubChem BioAssay (NCATS)
# Values joined by “and” are separate entries in the source; they are usually repeats but may differ in a detail not shown here. Equal values may be shown once. Results filed as inconclusive are left out. Entries that show only a call come without a potency. A number with no mark means an inactive call. Active and inactive are the calls of the source. Unless noted, calls follow the shape of the dose curve; as a rule, active = well fitted curve in the direction sought with a large enough effect; inconclusive = small, poorly fitted or top-dose-only effect, or another doubt; inactive = no such curve, though single readings can be large; an effect the other way counts as inactive or inconclusive.
# What was measured:
# [1] = target: Cellular tumor antigen p53 (Homo sapiens) (UniProt P04637); test: Primary qHTS for small molecule compounds that upregulate eGFP-tagged delta133p53alpha (in N-terminal) cells. (AID 2060322); settings: NCI-H358 eGFP-delta133p53alpha fluorescence, 24 h; activation: hits give high values; also: nearly all actives have a fitted effect of over 75% in size; also: potency is read from the fitted curve at half-maximal effect;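 as to activation: cells pre-induced with doxycycline then dosed without doxycycline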
# Method in brief: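 NCI-H358 cells pre-induced 24 h with 10 ng/ml doxycycline for eGFP-delta133p53alpha, plated dox-free and exposed 24 h at 37C to titrated compounds. Fixed, Hoechst-stained; gated GFP peak intensity by laser scanning cytometry, normalized to DMSO (0%) and 57.5 uM 5-azacytidine (100%).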
# [2] = BET inhibitor-based combinations targeting novel dependencies in MECOM-rearranged (r) AML: OCI-AML3 cell line (AID 2202232); settings: CellTiter-Glo luminescence, 48 h; Potency: OCI-AML3 viability; series mostly up to 46 µM; also: nearly all actives have a fitted effect of over 35% in size; also: potency is read from the fitted curve at half-maximal effect
# Method in brief: (§1)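 Each compound was tested at eleven concentrations on cells seeded at 500/well. After two days' incubation, ATP-based luminescence reported viability; responses relative to DMSO and blank wells yielded AUC and cell-line-centred Z-AUC.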
# [3] = BET inhibitor-based combinations targeting novel dependencies in MECOM-rearranged (r) AML: UCSD-AML1 cell line (AID 2202235); settings: UCSD-AML1 AML cells viability, CellTiter-Glo, 48 h; series mostly up to 46 µM; also: nearly all actives have a fitted effect of over 40% in size; also: potency is read from the fitted curve at half-maximal effect
# Method in brief: (§2)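 First, 500 cells per well were seeded; next, drugs were pinned as 11-point doses; then plates sat 48 hr in the incubator; finally CellTiter-Glo was added and luminescence read, with AUC and Z-AUC computed.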
# [4] = BET inhibitor-based combinations targeting novel dependencies in MECOM-rearranged (r) AML: AML-191 cell line (AID 2202236; also: nearly all actives have a fitted effect of over 35% in size; also: potency is read from the fitted curve at half-maximal effect); settings: AML-191 viability, CellTiter-Glo luminescence, 48 h; series mostly up to 46 µM
# Method in brief: as §1
# [5] = BET inhibitor-based combinations targeting novel dependencies in MECOM-rearranged (r) AML: AML-194 cell line (AID 2202237; also: nearly all actives have a fitted effect of over 40% in size; also: potency is read from the fitted curve at half-maximal effect); settings: AML-194 (MECOM-r AML) viability, CellTiter-Glo, 48 h; series mostly up to 46 µM
# Method in brief: as §1
# [6] = BET inhibitor-based combinations targeting novel dependencies in MECOM-rearranged (r) AML: SET-2 cell line (AID 2202231); settings: SET-2 AML cells viability, CellTiter-Glo luminescence, 48 h; viability: hits give low values, concentration not given here; also: nearly all actives have a fitted effect of over 35% in size; also: potency is read from the fitted curve at half-maximal effect
# Method in brief: as §1
# [7] = BET inhibitor-based combinations targeting novel dependencies in MECOM-rearranged (r) AML: MV-4-11 cell line (AID 2202233); settings: MV-4-11 AML viability, CellTiter-Glo luminescence, 48 h; series mostly up to 46 µM; also: nearly all actives have a fitted effect of over 45% in size; also: potency is read from the fitted curve at half-maximal effect
# Method in brief: as §2
# [8] = BET inhibitor-based combinations targeting novel dependencies in MECOM-rearranged (r) AML: HNT-34 cell line (AID 2202234); settings: HNT-34 AML viability, CellTiter-Glo luminescence, 48 h; series mostly up to 46 µM; also: nearly all actives have a fitted effect of over 35% in size; also: potency is read from the fitted curve at half-maximal effect
# Method in brief: as §2
# [9] = target: Retinaldehyde dehydrogenase 3 (Homo sapiens) (UniProt P47895); test: qHTS for Inhibitors of the Aldehyde Dehydrogenase Family (ALDH1A3) Primary screen (AID 2061315); settings: ALDH inhibition qHTS; series mostly up to 56 µM
# [10] = target: Aldehyde dehydrogenase 1A1 (Homo sapiens) (UniProt P00352); test: qHTS for Inhibitors of the Aldehyde Dehydrogenase Family (ALDH1A1) Confirmatory screens (AID 2061316); settings: ALDH inhibition qHTS; series mostly up to 47.3 µM; also: potency is read from the fitted curve at half-maximal effect; nearly all actives have a fitted effect of over 65% in size
# [11] = target: Cellular tumor antigen p53 (Homo sapiens) (UniProt P04637); test: Primary qHTS for small molecule compounds that upregulate eGFP-tagged delta133p53alpha (in C-terminal) cells. (AID 2060324); settings: NCI-H358 delta133p53alpha-eGFP (C-terminal tag), GFP fluorescence imaging, 24 h; series mostly up to 57.5 µM
# Method in brief: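 Doxycycline (100 ng/ml, 24 h) first induced the eGFP fusion in NCI-H358 C-terminal-tag cells. Washed-out cells then received titrated compounds for 24 h at 37 °C before paraformaldehyde fixation, Hoechst staining and cytometric GFP quantification.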
# [12] = target: Aldehyde dehydrogenase, mitochondrial (Homo sapiens) (UniProt P05091); test: qHTS for Inhibitors of the Aldehyde Dehydrogenase Family (ALDH2) Validation screens (AID 2061302; active = well fitted inhibition curve with a large enough effect; title and protocol of this record describe different tests); settings: ALDH inhibition qHTS; series mostly up to 42.6 µM
# [13] = target: Retinaldehyde dehydrogenase 3 (Homo sapiens) (UniProt P47895); test: qHTS for Inhibitors of the Aldehyde Dehydrogenase Family (ALDH1A3) Validation screen (AID 2061312); settings: ALDH1A3 enzyme inhibition qHTS validation, fluorescence; series mostly up to 42.4 µM; also: nearly all actives have a fitted effect of over 45% in size
# Chain of Cellular tumor antigen p53 (Homo sapiens) (P04637 whole entry, looked up, the tested form may be a part): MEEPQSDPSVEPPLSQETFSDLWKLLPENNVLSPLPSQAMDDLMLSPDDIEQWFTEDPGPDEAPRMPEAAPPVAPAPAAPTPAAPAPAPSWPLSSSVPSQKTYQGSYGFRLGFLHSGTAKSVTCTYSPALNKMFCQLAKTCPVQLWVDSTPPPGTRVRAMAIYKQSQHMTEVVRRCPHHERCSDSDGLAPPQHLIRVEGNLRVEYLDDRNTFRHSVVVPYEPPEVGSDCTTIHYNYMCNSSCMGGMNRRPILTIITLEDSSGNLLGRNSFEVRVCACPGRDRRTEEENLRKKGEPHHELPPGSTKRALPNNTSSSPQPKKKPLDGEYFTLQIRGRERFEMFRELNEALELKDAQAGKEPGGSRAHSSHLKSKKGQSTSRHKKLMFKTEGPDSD
compound,measurement,setting,value
C[C@]12CC[C@H]3[C@@H](CCC4=CC(=O)CC[C@@]43C)[C@H]1CC[C@H]2OC(=O)CCC1CCCC1,activation,[1],28.3%
same,Potency,[2],inactive
same,Potency,[3],inactive
same,Potency,[4],inactive
same,Potency,[5],inactive
N=c1c2c(-c3ccccc3)c(-c3ccccc3)n(Cc3ccccc3)c2ncn1C1CCC(O)CC1 (centres undefined),activation,[1],11.7%
same,Potency,[6],1320 nM (active)
same,Potency,[2],8330 nM (active)
same,Potency,[3],1320 nM (active)
same,Potency,[4],2630 nM (active)
same,Potency,[5],4680 nM (active)
C=C1C[C@@H]2[C@H](CC[C@]3(C)C(=O)CC[C@@H]23)[C@@]2(C)C=CC(=O)C=C12,activation,[1],-17.6%
same,Potency,[7],18600 nM (active)
same,Potency,[3],inactive
C[C@@H]1C[C@@H]([C@H](O)CC2CC(=O)NC(=O)C2)C(=O)[C@@H](C)C1,Potency,[1],4.37 µM (active) and 968 nM (active)
same,Potency,[6],296 nM (active)
same,Potency,[2],1660 nM (active)
same,Potency,[7],525 nM (active)
same,Potency,[8],263 nM (active)
same,Potency,[3],263 nM (active)
same,Potency,[4],742 nM (active)
same,Potency,[5],833 nM (active)
CCN1C[C@]2(OC(=O)c3ccccc3NC(C)=O)CC[C@H](OC)[C@@]34[C@H]5CC6[C@@H](OC)C[C@](O)(C(C[C@@H]23)[C@@H]14)[C@@]5(O)[C@@H]6OC,activation,[1],24.6%
same,viability,[6],104%
same,Potency,[2],inactive
same,Potency,[7],inactive
same,Potency,[3],inactive
same,Potency,[4],inactive
same,Potency,[5],inactive
Clc1ccccc1C(c1ccccc1)(c1ccccc1)n1cccn1,activation,[1],8.55%
same,viability,[6],90.1%
same,Potency,[2],inactive
same,Potency,[8],inactive
same,Potency,[3],inactive
same,Potency,[4],inactive
same,Potency,[5],inactive
C[C@]12CCC(=O)C(O)=C1CC[C@@H]1[C@@H]2CC[C@]2(C)C(=O)CC[C@@H]12,activation,[1],6.69%
same,Potency,[2],inactive
same,Potency,[8],inactive
same,Potency,[4],inactive
C[C@](O)(COc1ccc(C#N)cc1)C(=O)Nc1ccc(C#N)c(C(F)(F)F)c1,activation,[1],-20%
same,Potency,[2],inactive
same,Potency,[7],inactive
same,Potency,[3],inactive
same,Potency,[5],inactive
CN1CN(c2ccccc2)C2(CCN(CCCC(=O)c3ccc(F)cc3)CC2)C1=O,activation,[1],23.7%
same,Potency,[9],inactive
same,Potency,[10],22500 nM (active)
CSCC[C@@H](NC(=O)[C@@H](Cc1ccccc1)NC(=O)CNC(=O)CNC(=O)[C@@H](N)Cc1ccc(O)cc1)C(=O)O,activation,[1],22.9%
same,viability,[6],119%
same,Potency,[7],inactive
same,Potency,[8],inactive
same,Potency,[5],inactive
C[C@]12CC[C@@H]3c4ccc(OC(=O)N(CCCl)CCCl)cc4CC[C@H]3[C@@H]1CC[C@@H]2OP(=O)(O)O,activation,[1],-2.49% and -2.33%
same,Potency,[9],inactive
same,Potency,[2],inactive
same,Potency,[7],inactive
same,Potency,[8],inactive
same,Potency,[3],inactive
same,Potency,[4],inactive
C[C@]12Cc3cn[nH]c3C[C@@H]1CC[C@@H]1[C@@H]2CC[C@@]2(C)[C@H]1CC[C@]2(C)O,activation,[1],-21.8%
same,viability,[6],57.3%
same,Potency,[2],inactive
same,Potency,[7],742 nM (active)
same,Potency,[5],inactive
COC1(CS(=O)c2ccccc2)CCN(CCc2c[nH]c3ccc(F)cc23)CC1 (centres undefined),activation,[1],-25%
same,viability,[6],110%
same,Potency,[4],inactive
same,Potency,[5],inactive
CN1[C@H]2CC(O)C[C@H]1[C@H]1O[C@H]12 (some centres undefined),activation,[1],-21%
same,viability,[6],118%
same,Potency,[8],inactive
same,Potency,[4],inactive
same,Potency,[5],inactive
O=C(CCCN1CCC2(CC1)C(=O)NCN2c1ccccc1)c1ccc(F)cc1,Potency,[11],inactive
same,Potency,[12],inactive
same,Potency,[13],inactive
C=C(C)[C@H]1CN[C@H](C(=O)O)[C@H]1CC(=O)O,Potency,[12],inactive
same,Potency,[13],inactive
